# LYPLA1 inh = counter-screen for PME1 inhibitors: inhibitors of human LYPLA1; O75608; recombinant LYPLA1, FP-Rh probe fluorescence polarization; inhibition, % at 5.9 µM; actives 0.16% (n = 320,000); AID 2174;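 active = inhibition above the mean of all tested compounds plus 3 SD, set per campaign, cut at about 14% in these data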;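 note: inhibitors block serine hydrolase probe labeling of LYPLA1 so polarization falls; 0% = enzyme with DMSO and 100% = wells lacking LYPLA1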
# LYPLA2 counter = blocks human lysophospholipase 2, a PME1 counter-screen; O95372; recombinant LYPLA2, FP-Rh probe fluorescence polarization; inhibition, % at 5.9 µM; actives 0.38% (n = 320,000); AID 2177;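 active = inhibition above the screen-wide mean plus 3 SD, limit set per campaign, cut at about 26% in these data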;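 note: 0% = LYPLA2 with DMSO and 100% = wells lacking LYPLA2 enzyme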
# PREPL inhibitor = inhibitors of human prolyl oligopeptidase-like enzyme PREPL | recombinant PREPL, fluorescence polarization activity-based probe | inhibition, % at 5.96 µM | actives 0.68% (n = 320,000) | Q4J6C6; in the data active = inhibition above about 43%;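 note: 0% = enzyme with DMSO and 100% = wells lacking enzyme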
# Target sequence (Q4J6C6 whole entry, looked up): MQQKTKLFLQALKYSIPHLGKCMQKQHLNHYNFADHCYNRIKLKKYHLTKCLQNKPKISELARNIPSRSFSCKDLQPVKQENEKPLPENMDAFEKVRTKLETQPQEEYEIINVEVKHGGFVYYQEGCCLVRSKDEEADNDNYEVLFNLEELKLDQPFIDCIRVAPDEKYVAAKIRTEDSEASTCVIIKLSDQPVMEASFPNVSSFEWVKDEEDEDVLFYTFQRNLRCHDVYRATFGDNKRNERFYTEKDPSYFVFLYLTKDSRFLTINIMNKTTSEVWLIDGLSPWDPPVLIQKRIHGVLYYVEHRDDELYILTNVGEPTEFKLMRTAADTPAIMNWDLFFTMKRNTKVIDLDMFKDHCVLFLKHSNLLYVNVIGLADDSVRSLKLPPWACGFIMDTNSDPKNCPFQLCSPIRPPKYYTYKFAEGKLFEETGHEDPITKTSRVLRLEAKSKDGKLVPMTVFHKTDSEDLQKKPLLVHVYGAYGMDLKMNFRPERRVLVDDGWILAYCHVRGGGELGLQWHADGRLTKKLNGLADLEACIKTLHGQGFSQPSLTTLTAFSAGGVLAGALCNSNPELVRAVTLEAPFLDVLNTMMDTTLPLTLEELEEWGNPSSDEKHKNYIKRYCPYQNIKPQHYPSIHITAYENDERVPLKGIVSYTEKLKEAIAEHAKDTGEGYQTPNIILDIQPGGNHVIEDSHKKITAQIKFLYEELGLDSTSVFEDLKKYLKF
# Hck Nef HTS = blocks Nef-activated human Hck kinase; P08631; Recombinant Hck-YEEI plus Nef, Z-Lyte FRET kinase assay; inhibition, % at 20 µM; actives 0.68% (n = 220,000);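 active = Hck-Nef kinase inhibition above about 50%, limit read from the data; inactive = inhibition below that limit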;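 note: 0% = DMSO with Hck plus Nef and 100% = Hck alone without Nef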
# p97 ATPase inh = human p97 ATPase inhibition | inhibition, % at 8 µM | recombinant p97 ATPase, Kinase-Glo ATP luminescence, 3 h | actives 0.42% (n = 220,000) | P55072; in the data active = inhibition above about 15%;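 note: 0% = DMSO vehicle and 100% = wells lacking enzyme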
# Rin1-Abl PPI inh = inhibitors of human Rin1-Abl protein interaction | P00519+Q13671 | TR-FRET Rin1/Abl binding, biochemical | inhibition, % at 7.35 µM | actives 0.4% (n = 360,000) | AID 588664; in the data active = inhibition above about 5%, passing the limit was not always enough
# Rin1-Abl confirm = Rin1-Abl interaction inhibition confirmation. inhibition, % at 7.35 µM. shares compounds with Rin1-Abl PPI inh. TR-FRET Rin1-Abl binding, purified proteins. AID 602124. actives 49% (n = 1,300)
# GFP quench = quenches GFP fluorescence, counter-screen for Rin1-Abl inhibitors; shares compounds with Rin1-Abl PPI inh; inhibitors/quenchers counterscreen; inhibition, % at 6.75 µM; actives 8.5% (n = 1,300);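 note: ABL1-eGFP fusion protein alone without its partner RIN1-SBP; 0% = protein with vehicle and 100% = wells lacking protein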
# GFP quench dose = quenches GFP in dose response, Rin1-Abl counter-screen | shares compounds with Rin1-Abl PPI inh | GFP fluorescence interference/quenching counterscreen | IC50, µM | 230 tested, under 10 active | AID 602182; call rule not given here;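 note: ABL1-eGFP fusion protein alone without its RIN1 binding partner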
# The depositor's hits bear a star; . = no result given. Sampled rows, rich in hits. Any-hit rate of the full collection: about 1.7%. Cut-off read from the data, not from the text of the source, unless noted: active = inhibition above about 6.5%; inactive = the rest.
SMILES,LYPLA1 inh,LYPLA2 counter,PREPL inhibitor,Hck Nef HTS,p97 ATPase inh,Rin1-Abl PPI inh,Rin1-Abl confirm,GFP quench,others
Cc1ccc(C(=O)N2CCCC(CCC(=O)N3CCN(c4ccccn4)CC3)C2)cc1C (stereo not given),1.7,-3.2,26.9,.,.,9.4*,3.5,-1.7,
CCN(CC)CCNc1ncnc2c1sc1nc(N3CCCC3)c3c(c12)CC(C)(C)OC3,1.6,-6.2,41.0,-32.7,-0.9,10.2*,12.7*,-1.4,
CC1CC(C)CN(CC(=O)Nc2ccc3c(c2)OCCO3)C1 (stereo not given),-0.6,-0.4,13.8,0.0,-6.6,6.3*,2.5,2.7,
CN(C(=O)CCc1nnc(-c2ccc(-c3ccccc3)cc2)o1)C1CCOCC1,-4.0,-2.9,33.9,.,.,8.8*,0.2,1.7,
Cc1ccc(CS/C(Nc2ccccc2C)=C(\C#N)C(=O)NCc2ccco2)c(C)c1,-5.6,-1.2,-2.8,0.5,-1.9,25.7*,0.6,1.6,
COc1ccc(-c2cn(CCN)c(-c3ccncc3)n2)cc1,5.5,3.8,1.3,.,.,-0.7,.,.,
S=c1[nH]nc(-c2ccccc2)n1/N=C/C=C/c1ccco1,-0.4,4.2,10.9,-2.5,6.7,1.8,.,.,
O=C(CCC1CCCN(C(=O)C2(c3ccccc3)CC2)C1)N1CCN(c2ccccn2)CC1 (stereo not given),-1.4,2.6,13.2,19.9,1.1,10.0*,4.1,0.1,
COc1ccc(/C=C2\SC(=O)N(CC(=O)Nc3ccccc3O)C2=O)cc1OC,.,.,.,.,.,-1.3,.,.,
O=C1c2cccc3cccc(c23)C(=O)N1/N=C/c1ccc(O)cc1O,-0.4,-5.3,1.1,2.8,3.3,-8.5,.,.,
CCCn1c(=N)c(C#N)cc2c(=O)n3cccc(C)c3nc21,0.9,-4.1,-2.0,31.8,4.2,.,.,.,
Cc1ccc(NC2=C(N3CCOCC3)C(=O)c3ccccc3C2=O)cc1,3.2,6.1,12.6,0.5,5.5,11.9*,-4.7,0.5,
Cc1cccc(NC(=O)[C@H](NC(=O)[C@@H]2Cc3ccccc3CN2)c2ccccc2)c1,0.2,-6.8,11.4,.,.,2.2,.,.,
Cc1ncc(C[n+]2csc(C)c2C)c(N)n1,-2.9,1.4,-3.2,20.0,3.2,9.7*,-0.6,-2.7,
CCN1C(=O)CC(n2c(C)nc3ccccc32)C1=O (stereo not given),4.0,1.5,-2.4,8.9,4.0,7.9*,-1.1,-0.8,
O=C1N[C@H](Cc2ccccc2)COC(=O)[C@@H](Cc2ccc(F)cc2)CC/C=C/C[C@H]1CC(=O)N(CCO)Cc1ccccc1,.,.,30.4,.,.,-0.1,.,.,
CC(NC(=O)c1ccco1)C(=O)OCc1cccc(C(F)(F)F)c1 (stereo not given),.,.,5.3,.,.,-1.2,.,.,
COc1ccc2[nH]c3c(=O)n(/N=C/c4ccc(OC)c(CN5CCCC5)c4)c(C)nc3c2c1,6.7,5.7,27.2,-8.8,-12.1,-0.8,.,.,
CCc1ccccc1N(C(=O)c1ccco1)C(C(=O)NC1CCCC1)c1cccnc1 (stereo not given),-1.4,-3.7,6.1,.,.,-1.9,.,.,
CN(C)Cc1cc(O)c(CN(C)C)cc1O,-0.1,-0.3,5.8,-159.8,-4.9,13.4*,2.1,4.3,
Cc1cccc(NC(=O)[C@@H](CC(C)C)NC(=O)[C@@H]2Cc3ccccc3CN2)c1,1.4,-0.8,8.8,.,.,29.5*,2.2,1.1,
O=C(CCC1CCCN(c2ncccn2)C1)N1CCN(c2ccccn2)CC1 (stereo not given),0.2,4.0,-7.8,14.5,0.7,3.4,.,.,
CSc1ccc(NC(=O)N2CCC(C(=O)c3ccc(F)cc3)CC2)cc1,-1.6,2.5,10.3,.,.,7.4*,-1.3,0.1,
CCN(CC)Cc1oc(CO)cc(=O)c1O,-2.8,-7.0,-12.5,23.1,-1.3,26.0*,11.2*,2.2,
O=C(C1CCN(c2nnc(N3CCCC3=O)s2)CC1)N1CCN(Cc2ccc3c(c2)OCO3)CC1,.,.,.,-5.8,2.1,10.2*,4.7,-0.6,
SMILES,LYPLA1 inh,LYPLA2 counter,PREPL inhibitor,Hck Nef HTS,p97 ATPase inh,Rin1-Abl PPI inh,Rin1-Abl confirm,GFP quench,others
CCC(C)CCN1C(Nc2ccccc2)=NC[C@@H]1C (stereo not given in full),1.1,-0.7,5.9,.,.,4.0,.,.,
C[C@H]1COC(=O)CC/C=C\C[C@H](CC(=O)N(CCO)Cc2ccccc2)C(=O)N1,.,.,1.9,.,.,6.2,.,.,
Cc1ccc(C(=O)N/N=C\c2ccc(Br)o2)o1,0.5,-0.4,1.9,2.4,3.1,-1.3,.,.,
Cc1ccc(-c2nnc(N3CCN(C(=O)c4ccco4)CC3)c3ccccc23)cc1,-1.8,8.6,-8.7,1.2,0.6,13.2*,7.9*,0.8,
O=C(N/C(=C\c1ccccc1)C(=O)N1CCCCC1)c1ccc(Br)o1,0.1,-3.3,-1.3,.,.,1.4,.,.,
Nc1ccccc1-c1ccccc1N,1.5,2.6,4.2,15.0,3.5,1.8,.,.,
COC(=O)c1ccc(OC(=O)CS(=O)c2ccccc2[N+](=O)[O-])cc1 (stereo not given),1.2,-1.9,11.3,1.2,1.2,7.6,.,.,
CCOC(=O)C1=C(C)NC2=C(C(=O)CCC2)C1c1cccnc1 (stereo not given),2.5,6.3,4.1,23.3,7.9,11.2*,-2.9,0.8,
NS(=O)(=O)c1ccc(NC(=O)COc2ncnc3c2cnn3-c2ccccc2)cc1,-1.2,-15.4,-11.0,-21.1,3.2,5.5*,6.1,0.0,
Cc1nn(Cc2c(Cl)cccc2Cl)c(C)c1NC(=O)c1cnn2c(C(F)F)cc(-c3ccccc3)nc12,-0.8,-6.8,-2.3,15.7,4.0,12.3*,-2.0,0.4,
CCCCCC1NC(=O)NC1CCCCCC(=O)O (stereo not given),1.5,5.5,1.7,0.2,10.4,14.0*,14.1*,0.2,
CCCNC(=O)C(Cc1cccc(C#N)c1)NC(=O)c1cccc([N+](=O)[O-])c1 (stereo not given),-1.4,-4.5,10.9,.,.,1.3,.,.,
CC1CCN(C(=O)Nc2ccc3nsnc3c2)CC1,-0.3,0.5,4.2,2.7,3.0,0.1,.,.,
C/C(=N\NC(=O)c1ccc2c(c1)OCCO2)c1ccccc1,-2.9,-1.4,5.8,47.9,-17.8,6.5*,-3.0,-2.3,
C#CCOCCOCCOCCNc1nc(N2CCN(C(=O)CCCCCCCCCCNC(=O)[C@@H](CCC(=O)O)n3cc(CCCCCN)nn3)CC2)nc(N2CCN(C(=O)CCCCCCCCCCNC(=O)[C@H](CCCCN)n3cc(C[C@@H](C)CC)nn3)CC2)n1,-0.9,-1.3,30.7,.,.,3.0,.,.,
O=C(Nc1cccnc1)c1ccc2c(c1)C(=O)N(Cc1cccnc1)C2=O,-0.6,1.7,9.6,-10.1,6.8,-2.8,.,.,
CC1(c2ccccc2)NC(=O)N(CC(=O)N2CCN(S(=O)(=O)c3cccc([N+](=O)[O-])c3)CC2)C1=O (stereo not given),-1.9,3.9,6.4,.,.,0.5,.,.,
Cc1[nH]n(-c2ccccc2)c(=O)c1C(c1cccc([N+](=O)[O-])c1)c1c(C)[nH]n(-c2ccccc2)c1=O,-0.2,0.0,3.6,7.0,4.0,9.1*,0.0,-1.0,
COc1ccc(C(=O)Nc2ccccc2C(=O)Nc2ccccc2C(=O)O)cc1,-11.4,-8.8,2.7,.,.,5.6*,4.7,0.0,
